# Assay results as given in PMC4336329 (PLoS ONE, 2015).
# The whole screen tested about 310,000 compounds, of which about 14,000 (4.5%) showed an effect of 50% or more. Effects have a minus sign here. The sample holds strong results, similar compounds and a random draw of the others, so the mix is not that of the screen.
# Target: human ether-à-go-go-related gene (hERG) potassium channel (human, UniProt Q12809)
# Test: primary screen, population patch clamp on CHO cells stably expressing hERG; higher = less effect of the substance
# 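Also: peak tail current of the secondary pulse compared with the same well before compound.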
# Chain of human ether-à-go-go-related gene (hERG) potassium channel (Q12809 whole entry, looked up): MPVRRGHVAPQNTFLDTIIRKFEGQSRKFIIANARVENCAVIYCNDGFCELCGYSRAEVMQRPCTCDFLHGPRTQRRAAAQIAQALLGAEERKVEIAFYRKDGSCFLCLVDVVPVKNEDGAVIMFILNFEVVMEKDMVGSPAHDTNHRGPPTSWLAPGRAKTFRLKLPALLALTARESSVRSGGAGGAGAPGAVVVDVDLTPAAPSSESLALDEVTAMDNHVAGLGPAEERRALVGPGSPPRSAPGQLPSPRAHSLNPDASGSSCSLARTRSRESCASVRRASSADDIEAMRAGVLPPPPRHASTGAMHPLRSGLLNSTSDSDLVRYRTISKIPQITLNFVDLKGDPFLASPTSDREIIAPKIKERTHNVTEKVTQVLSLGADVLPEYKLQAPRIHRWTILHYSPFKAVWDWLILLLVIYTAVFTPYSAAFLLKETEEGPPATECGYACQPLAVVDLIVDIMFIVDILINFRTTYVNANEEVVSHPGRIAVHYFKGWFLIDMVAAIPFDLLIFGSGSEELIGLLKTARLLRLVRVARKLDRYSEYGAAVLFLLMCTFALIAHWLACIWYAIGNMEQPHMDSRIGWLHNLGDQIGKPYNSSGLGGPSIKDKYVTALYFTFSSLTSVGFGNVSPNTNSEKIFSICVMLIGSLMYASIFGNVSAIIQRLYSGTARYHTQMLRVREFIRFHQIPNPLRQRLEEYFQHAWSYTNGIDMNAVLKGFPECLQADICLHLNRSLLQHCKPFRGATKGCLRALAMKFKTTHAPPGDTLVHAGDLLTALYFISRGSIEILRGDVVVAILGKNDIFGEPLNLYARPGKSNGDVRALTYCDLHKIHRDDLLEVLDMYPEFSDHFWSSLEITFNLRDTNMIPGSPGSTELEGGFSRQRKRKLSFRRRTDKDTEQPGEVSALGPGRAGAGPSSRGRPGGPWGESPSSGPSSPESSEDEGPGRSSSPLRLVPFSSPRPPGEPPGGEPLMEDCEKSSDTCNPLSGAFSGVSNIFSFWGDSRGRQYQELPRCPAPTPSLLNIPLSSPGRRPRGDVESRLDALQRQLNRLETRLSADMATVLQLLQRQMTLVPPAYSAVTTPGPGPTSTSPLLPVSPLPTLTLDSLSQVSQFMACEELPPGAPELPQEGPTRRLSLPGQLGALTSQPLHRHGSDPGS
row,SMILES,"hERG current change (%, negative = inhibition) at 10uM"
1,CN(CC(=O)Nc1ccc(SC(F)F)cc1)C1CCCCC1,-70%
2,CCOCCCNCc1cc(Br)ccc1OCC.Cl,-55.5%
3,COc1ccc(C(=O)N2CCN(c3cccc(Cl)c3)CC2)cc1S(=O)(=O)NC1CC1,-63.5%
4,COc1ccc(N2CCN(Cc3cc4c(cc3O)CCC4)CC2)cc1,-12.4%
5,CCOC(=O)c1ccc(NC(=O)CCSCCc2ccccn2)cc1,0.702%
6,CCC(N=c1cc(-c2ccc(OC)cc2)oc2ccc(C)cc12)C(=O)O (stereo not shown),-74.4%
7,O=C(C1CC1)N1CCc2cc(Br)cc(S(=O)(=O)N3CCCCCC3)c21,-16.5%
8,CN(Cc1ccccc1)C(=O)c1ccc2c(c1)OCCO2,5.55%
9,Cc1ccc(NC(=O)CCNC(=O)c2ccc([N+](=O)[O-])cc2)cc1S(=O)(=O)N1CCOCC1,-47.4%
10,C=CCn1c(COc2ccccc2)nnc1SCC(=O)C(C)(C)C,-13.6%
11,Cc1cccc(NC(=S)N(C)Cc2cn(C)c3ccccc23)c1,-7.49%
12,O=S(=O)(c1ccc(Cl)cc1)N1CCC(c2nc3ccccc3[nH]2)CC1,1.05%
13,CCN(CC)CCn1c(NCc2nc3ccccc3n2Cc2ccccc2)nc2ccccc21,-2.44%
14,COc1ccc(C2c3c(ccc4ccccc34)Oc3ncn4nc(-c5ccco5)nc4c32)cc1OC (stereo not shown),-13.4%
15,COc1ccc(Nc2nc(-c3ccccc3)nc3ccccc23)c(OC)c1,-1.67%
16,CCOc1cc(/C=C\[N+](=O)[O-])ccc1OCC(=O)N1CCOCC1,-50.5%
17,Cc1cnc(C(=O)N2CCc3c([nH]c4ccccc34)C2c2ccc(F)cc2)cn1 (stereo not shown),-39.8%
18,O=C(NCc1ccccn1)c1ccc(OC2CCN(Cc3ccc(F)cc3F)CC2)cc1,-25.9%
19,CCOC(=O)Cc1csc(NC(=O)Cc2ccc(Cl)cc2)n1,-15.1%
20,Cc1ccc(S(=O)(=O)N2CCOCC2)cc1NC(=O)COC(=O)CCC(=O)c1cccs1,-13.8%
21,O=C(c1cccs1)[C@@H]1[C@@H]2C(=O)N(Cc3ccc4c(c3)OCO4)C(=O)[C@@H]2C2c3ccccc3C=CN21 (stereo partly shown),-26.7%
22,Cc1[nH]n(-c2ccc([N+](=O)[O-])cc2)c(=O)c1C=NCCN1CCN(C(=O)c2ccc(F)cc2)CC1,-73.7%

row,SMILES,"hERG current change (%, negative = inhibition) at 10uM"
1,N/C(=N\OC(=O)COc1ccc2ccccc2c1Br)c1ccncc1,5.98%
2,CC(C)CNC(=O)c1ccccc1SCC(=O)NC12CC3CC(CC(C3)C1)C2,-5.62%
3,Cn1c(O)c(/C=C2\C=NN=C2c2ccccc2)sc1=S,0.793%
4,O=S(=O)(NCc1ccc(C(F)(F)F)cc1)c1ccc(-n2cnnn2)cc1,-22.2%
5,COc1cc(SC)ccc1C(=O)OCC(=O)NC1CC1,7.53%
6,COc1ccc(N(C(C)C(=O)NCCSCc2cccc(Cl)c2)S(C)(=O)=O)cc1 (stereo not shown),-13.3%
7,COC(CNC(=O)C1CCCN1C(=O)OCc1ccccc1)OC (stereo not shown),5.41%
8,Cc1cc(OCC(O)CN2C(C)CCCC2C)ccc1C(C)C (stereo not shown),-32.4%
9,COc1ccc(C(=O)/C=C/Nc2c(C)n(C)n(-c3ccccc3)c2=O)c(OC)c1,0.857%
10,COc1ccc2c(C)c(CC(=O)N3CCN(C(=O)C4COc5ccccc5O4)CC3)c(=O)oc2c1C (stereo not shown),-53.7%
11,CCc1ccc(CNC(=O)c2cc3c(C)nc4ccccc4c3o2)cc1,-11.5%
12,Cc1ccccc1-n1nnnc1SCc1cc(=O)n2ccsc2n1,-25.6%
13,CCN1CCc2c(sc(N)c2C#N)C1,5.55%
14,COc1ccc(C2(C)NC(=O)N(CC(=O)Nc3ccc(S(=O)(=O)N4CCCC4)cc3)C2=O)cc1 (stereo not shown),-2.91%
15,CC1CCN(c2ccc3nnc(CCC(=O)NC(C)C)n3n2)CC1,2.67%
16,CCOC(=O)c1ccccc1NC(=O)COC(=O)c1ccccc1C(=O)N(C)c1ccccc1,-23.5%
17,CCCc1ccc2oc(C(=O)N(C)Cc3cnccn3)c(C)c2c1,-10.9%
18,N#CC1=C(N)Oc2cc(O)ccc2C1c1cccnc1 (stereo not shown),27.4%
19,CCOc1c(C)cc2[nH]c(CCC(=O)O)nc2c1C.Cl,-0.00982%
20,O=C(Nc1cccc2ncccc12)c1cccc(F)c1,-11.1%
21,CCOc1ccc(-n2c(=O)[nH]cc(C(=O)N3CCCc4ccccc43)c2=O)cc1,-9.75%
22,CCc1ccccc1NC(=O)C(CC)Sc1nc2cc3c(cc2c(=O)n1Cc1ccco1)OCO3 (stereo not shown),17.1%

row,SMILES,"hERG current change (%, negative = inhibition) at 10uM"
1,O=C(NCC1CCCO1)c1cc2c([nH]c3ccccc32)c(-c2cccc(Cl)c2)n1 (stereo not shown),-20.5%
2,O=C(CN(Cc1ccccc1)C(=O)c1ccc2c(c1)OCCO2)NCc1ccc2c(c1)OCO2,-59%
3,Ic1ccccc1CN[C@@H]1C2CCN(CC2)[C@@H]1C(c1ccccc1)c1ccccc1.O.O=C(O)C(=O)O,-69.7%
4,CCCCNC(=O)CCn1nc(-c2ccccc2)ccc1=O,-40%
5,O=C(Nc1nsc(-c2ccccc2)n1)c1ccc(F)cc1,-24.6%
6,O=C(NC1CC1)c1ccc2c3c(cccc13)CC2,-2.52%
7,Cn1c(SCC(=O)NCc2ccccc2)nc2c([nH]c3ccccc32)c1=O,8.94%
8,CC(C)(C)N(Cc1cc2ccccc2[nH]c1=O)C(=O)c1ccco1,8.21%
9,CCOC(CNC(=O)c1ccc2c(c1)ncn2-c1cccc(F)c1)OCC,-17.3%
10,CCN(C(=O)c1ccco1)c1nc(-c2ccc(OC)cc2)cs1,8.13%
11,c1ccc(-c2nc(NCC3CCCO3)c3ccccc3n2)nc1 (stereo not shown),-23.3%
12,Cc1ccc(N(C)S(=O)(=O)c2cccc(C(=O)NCC(c3ccco3)N3CCCC3)c2)cc1 (stereo not shown),-62.5%
13,Cc1cc(OCC(=O)OCC(=O)NC2CCCCC2C)ccc1Cl (stereo not shown),0.466%
14,CC(=O)Nc1sc2c(c1CN1CCCC1)CCCC2,7.34%
15,Cc1cc(C)cc(NC(=S)N2CCN(S(C)(=O)=O)CC2)c1,4.55%
16,CCOc1cccc2sc(Cl)nc12,13.7%
17,O=C(CSc1nnc(-c2ccco2)o1)NC1CC2CCC1C2 (stereo not shown),-2.05%
18,O=C(NCc1ccccc1)C1CCCN(S(=O)(=O)c2cccs2)C1 (stereo not shown),-0.56%
19,CCOC(=O)CC1C(=O)NCCN1C(=O)c1ccc(Cl)cc1 (stereo not shown),12.9%
20,CC(C)(C)c1ccc(-c2nnc(NC(=O)c3ccccc3)s2)cc1,-13.6%
21,CCc1cc2c(Sc3nc4ccccc4s3)ncnc2s1,16.9%
22,Br.O=C(CN1C2=NCCCN2c2ccccc21)c1ccc(Br)s1,-67.2%

row,SMILES,"hERG current change (%, negative = inhibition) at 10uM"
1,O=C(NCc1ccccc1F)C1CCCN(S(=O)(=O)c2ccc(-n3cnnn3)cc2)C1 (stereo not shown),-1.94%
2,Cc1ccccc1N1CC(O)(c2ccccc2)[N+]2=C1SCC2.[Br-] (stereo not shown),-19.5%
3,CCC(Sc1nc(N)c(NC(=O)c2ccc(Br)o2)c(=O)[nH]1)C(=O)O (stereo not shown),15.4%
4,CN(CC(O)COCc1ccccc1F)C1CCCCC1 (stereo not shown),-14.6%
5,CCOc1ccccc1Cn1c(=O)oc2ccc(C)cc21,11.1%
6,Cc1sc2ncnc(N3CCC(C(=O)N(C)CC(=O)Nc4ccccc4Br)CC3)c2c1C,-65.8%
7,CCCCN1C(=O)/C(=C2/Sc3ccc(OC)cc3N2CC)SC1=S,25.5%
8,CCOC(=O)C1(CC2CCCCO2)CCN(C(=O)Nc2ccc3c(c2)OCO3)CC1 (stereo not shown),15.9%
9,Cc1nc2ncnn2c(C)c1CCC(=O)NC(C)CCc1ccco1 (stereo not shown),-8.57%
10,CN(C)CC(C)(C)CNC(=O)c1cc(=O)c2ccccc2o1.Cl,19.6%
11,C=CCn1c(COc2ccc(F)cc2)nnc1SCC(=O)N1CC(=O)Nc2ccccc21,-33%
12,COCc1ccc(CN2CCCCC2C(=O)Nc2ccc(Oc3ccccc3)nc2)o1 (stereo not shown),-0.373%
13,COc1ccc(C(=O)COC(=O)CCn2nnc(-c3cccs3)n2)cc1,10.6%
14,Cn1c(=O)[nH]c(=O)c2c1nc(Br)n2CC(O)COc1ccc(Cl)cc1 (stereo not shown),-63.6%
15,CCc1nnc(NC(=O)c2ccc3c(c2)C(=O)N(C(C)(C)C)C3=O)s1,7.02%
16,Cc1cccc(-n2cnc3c(c2=O)c2nc4ccccc4nc2n3Cc2ccco2)c1,-63.7%
17,COc1nnc(-c2ccc(C)c(S(=O)(=O)NC(C)C)c2)c2ccccc12,-52.8%
18,O=C(Nc1cccnc1)c1ccc(Cl)c(Cl)c1,10.3%
19,O=C(NCc1ccco1)/C(=C/c1ccc([N+](=O)[O-])cc1)NC(=O)c1ccco1,-69.5%
20,Cn1c(CN2CCN(C(=O)c3ccco3)CC2)nc2cc([N+](=O)[O-])ccc21,-60%
21,NC(=O)CCn1cnc2ccccc21,6.28%
22,COc1ccccc1C(=O)CC(=O)C(=O)Nc1cccc([N+](=O)[O-])c1C,8.79%
